Laboratory results taken from PubChem BioAssay (EPA / NIEHS).
Active and inactive are the calls of the source. The calls were made as follows: active = hit-call score of the fitted dose curve at least 0.9, where 1 is the maximum; inactive = score below 0.9.

How the values were obtained:
[1] = read-out: Monokine induced gamma interferon (MIG), CXCL9 (gene 4283); test: BSK_hDFCGF_MIG: BioMAP Diversity Plus: hDFCGF Assay for Monokine induced gamma interferon (MIG) Biomarker Activity (AID 2283063); details: primary human foreskin fibroblasts; actives raise or lower the signal
Outline: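 Chemicals were added to primary human foreskin fibroblast cultures, which were sampled 24 h later. MIG levels were then quantified by ELISA and responses fitted in both directions relative to DMSO.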

[2] = read-out: Matrix Metallopeptidase 1 (MMP1), MMP1 (gene 4312); test: BSK_hDFCGF_MMP1: BioMAP Diversity Plus: hDFCGF Assay for Matrix Metallopeptidase 1 (MMP1) Biomarker Activity (AID 2283064); details: primary human foreskin fibroblasts; actives raise or lower the signal
Outline: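 MMP1 levels quantified by ELISA 24 h after dosing human dermal fibroblast cultures, with parallel SRB total-protein staining for overt cytotoxicity. Data fitted in both directions against DMSO baseline.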

[3] = read-out: Vascular cell adhesion molecule 1 (VCAM1), VCAM1 (gene 7412); test: BSK_hDFCGF_VCAM1: BioMAP Diversity Plus: hDFCGF Assay for Vascular cell adhesion molecule 1 (VCAM1) Biomarker Activity (AID 2283065); details: primary human foreskin fibroblasts; actives raise or lower the signal;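 as to AC50: VCAM-1 protein level quantified by ELISA after 24 h chemical exposure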
Outline: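 Human foreskin fibroblast primary cells, chemical exposure 24 h; VCAM-1 by ELISA; bidirectional fit, DMSO = negative control/baseline.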

[4] = read-out: Intercellular Adhesion Molecule 1 (ICAM1), ICAM1 (gene 3383); test: BSK_KF3CT_ICAM1: BioMAP Diversity Plus: KF3CT Assay for Intercellular Adhesion Molecule 1 (ICAM1) Biomarker Activity (AID 2283067); details: primary human keratinocytes with fibroblasts; actives raise or lower the signal
Outline: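 ICAM-1 levels are measured by ELISA 24 h after dosing a primary human co-culture of keratinocytes and foreskin fibroblasts. Activity in either direction is fitted relative to DMSO vehicle.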

[5] = read-out: Interferon-gamma inducible Protein 10 (IP10), CXCL10 (gene 3627); test: BSK_KF3CT_IP10: BioMAP Diversity Plus: KF3CT Assay for Interferon-gamma inducible Protein 10 (IP10) Biomarker Activity (AID 2283068); details: primary human keratinocytes with fibroblasts; actives raise or lower the signal
Outline: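 In a primary skin co-culture of keratinocytes and fibroblasts, IP-10 is quantified by ELISA at 24 h after dosing. SRB staining of parallel wells monitors overt toxicity. Curves are fitted both directions against DMSO.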

[6] = BSK_KF3CT_SRB: Viability Assessment in the BioMAP Diversity Plus: KF3CT Assay (AID 2283069); details: primary human keratinocytes with fibroblasts;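 also: total protein by sulforhodamine B staining as a cytotoxicity measure; read 24 h after compound addition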
Outline: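 Cytotoxicity was gauged by SRB staining (0.1% SRB, 10% TCA fixation, 560 nm) of parallel cultures at 24 h. The cells were primary human skin keratinocytes co-cultured with fibroblasts, and activity was fitted in both directions against DMSO.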

[7] = read-out: Interleukin-1 alpha (IL1a), IL1A (gene 3552); test: BSK_KF3CT_IL1a: BioMAP Diversity Plus: KF3CT Assay for Interleukin-1 alpha (IL1a) Biomarker Activity (AID 2283070); details: primary human keratinocytes with fibroblasts; actives raise or lower the signal
Outline: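 IL-1a was detected by ELISA 24 h after chemical treatment of a co-culture of human skin keratinocytes and foreskin fibroblasts. Gain or loss of signal was fitted against the DMSO baseline.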

[8] = read-out: TIMP metallopeptidase inhibitor 2 (TIMP2), TIMP2 (gene 7077); test: BSK_KF3CT_TIMP2: BioMAP Diversity Plus: KF3CT Assay for TIMP metallopeptidase inhibitor 2 (TIMP2) Biomarker Activity (AID 2283071); details: primary human keratinocytes with fibroblasts; actives raise or lower the signal
Outline: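 TIMP-2 measured by ELISA at 24 h in human keratinocyte/fibroblast primary co-cultures exposed to chemicals. Both increases and decreases were fitted against DMSO. Parallel cultures were stained with SRB for total protein as an overt-cytotoxicity check.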

[9] = read-out: Transforming growth factor beta 1 (TGFb1), TGFB1 (gene 7040); test: BSK_KF3CT_TGFb1: BioMAP Diversity Plus: KF3CT Assay for Transforming growth factor beta 1 (TGFb1) Biomarker Activity (AID 2283072); details: primary human keratinocytes with fibroblasts; actives raise or lower the signal
Outline: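 ELISA quantifies TGF-b1 at 24 h post-dose in a primary human skin co-culture of keratinocytes and fibroblasts, with gain or loss judged against DMSO. Parallel SRB total-protein staining flags overt cytotoxicity.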

Measured: AC50

CCCCCCCCCCCCCCC
inactive: all assays above

CCCCCc1ccc(O)cc1
active: [1] 31.3 µM | [2] 20 µM | [3] 15.2 µM | [4] 27.6 µM | [5] 29.2 µM | [6] 12.4 µM | [7] 20 µM | [8] 10.4 µM | [9] 5.62 µM

CC(C)(C)c1ccc(O)c(O)c1
active: [1] 31.2 µM | [2] 30.6 µM | [3] 15.5 µM | [4] 5.79 µM | [5] 33.8 µM | [7] 13 µM
inactive: [6] | [8] | [9]

Clc1ccc(Nc2nnc(Cc3ccncc3)c3ccccc23)cc1
active: [8] 3.02 µM | [9] 1.99 µM
inactive: all other assays above

CCCCCCCCCCCCOS(=O)(=O)O
inactive: [4]
active: [1] 27.7 µM | [2] 32.7 µM | [3] 29.3 µM | [5] 33.4 µM | [6] 33.7 µM | [7] 20 µM | [8] 29.3 µM | [9] 33.4 µM

CCCCCCCCCCCCCCCCCC[N+](C)(C)Cc1ccccc1
inactive: [9]
active: [1] 1.86 µM | [2] 3.93 µM | [3] 0.715 µM | [4] 5.58 µM | [5] 2.54 µM | [6] 2.62 µM | [7] 4.24 µM | [8] 3.25 µM

O=C(CCCN1CCC(O)(c2ccc(Cl)cc2)CC1)c1ccc(F)cc1
inactive: all assays above

CCCCC=O
inactive: all assays above

CS(=O)(=O)c1ccc([C@@H](CC2CCCC2)C(=O)Nc2cnccn2)cc1Cl
inactive: all assays above

Cc1cccc2c1ccc1ccccc12
inactive: all assays above

CN(C)CCOC(c1ccccc1)c1ccccc1
inactive: all assays above

O=C(c1ccccc1)c1ccccc1
inactive: all assays above

Cc1ccc(C(=O)c2ccccc2)cc1
inactive: [4] | [5] | [6]
active: [1] 29.5 µM | [2] 30.7 µM | [3] 30.5 µM | [7] 20 µM | [8] 30.3 µM | [9] 30.8 µM

CN(Cc1cnc2nc(N)nc(N)c2n1)c1ccc(C(=O)N[C@@H](CCC(=O)O)C(=O)O)cc1
inactive: all assays above

CCCCC(CC)C(=O)OCCOCCOCCOCCOC(=O)C(CC)CCCC (stereo not drawn)
inactive: all assays above

CCCCC(CC)C(=O)O (stereo not drawn)
inactive: all assays above

COc1cccc(O)c1
inactive: all assays above

O=C(NO)c1ccccc1
inactive: all assays above

C=COC(=O)C(C)(C)CCCCCC
active: [1] 35 µM | [2] 3.97 µM | [3] 30.2 µM | [4] 37.2 µM | [5] 34.7 µM | [6] 34.4 µM | [7] 30.9 µM | [8] 27.6 µM
inactive: [9]

NC(=NCCCCCCN=C(N)/N=C(\N)Nc1ccc(Cl)cc1)/N=C(\N)Nc1ccc(Cl)cc1
active: [2] 7.45 µM | [3] 5.46 µM | [4] 7.53 µM | [5] 6.16 µM | [6] 4.79 µM | [7] 4.32 µM | [8] 5.01 µM | [9] 2.35 µM

C=CC(C)(CCC=C(C)C)OC(C)=O (stereo not drawn)
active: [8] 32 µM
inactive: all other assays above
